# High-throughput results deposited in PubChem by National Center for Advancing Translational Sciences (NCATS).
# D1 PAM – Potentiators of Human D1 Dopamine Receptor: qHTS | potentiation, % at 10 µM | HEK293 TREx D1 cells, calcium flux, dopamine EC20 potentiation | 360,000 tested, 0.036% active | AID 504651, 2011 | D(1A) dopamine receptor (Homo sapiens), P21728; in the data active = potentiation above about 30%; note: 0% is about no effect
# Target sequence (P21728 whole entry, looked up): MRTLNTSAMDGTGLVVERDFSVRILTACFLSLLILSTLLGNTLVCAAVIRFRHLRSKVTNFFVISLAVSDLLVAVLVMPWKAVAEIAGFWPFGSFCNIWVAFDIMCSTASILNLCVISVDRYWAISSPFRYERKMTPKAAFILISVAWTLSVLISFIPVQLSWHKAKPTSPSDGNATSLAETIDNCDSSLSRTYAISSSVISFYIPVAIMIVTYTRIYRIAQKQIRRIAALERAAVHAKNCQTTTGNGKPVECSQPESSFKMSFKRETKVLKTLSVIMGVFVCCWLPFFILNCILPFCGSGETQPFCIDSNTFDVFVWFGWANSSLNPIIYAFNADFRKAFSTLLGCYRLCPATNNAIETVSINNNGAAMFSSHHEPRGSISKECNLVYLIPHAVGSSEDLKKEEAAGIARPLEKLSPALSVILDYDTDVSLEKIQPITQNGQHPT
# D1 antagonist – Antagonist of Human D 1 Dopamine Receptor: qHTS. HEK293 TREx D1 cells, calcium flux, dopamine EC80; stronger effect = lower value. activity change, negative = inhibition, % at 10 µM. 360,000 tested, 3.2% active. AID 504652, 2011; in the data active = activity change below about -30%; note: % is set by controls: 0 for no effect and ±100 for the full control effect
#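 Allosteric or orthosteric antagonism assessed as attenuation of the calcium response to EC80 dopamine, added 180 s after compound, in induced HEK293 Trex D1 cells loaded with no-wash calcium dye.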
# D1 agonist – Allosteric Agonists of the Human D1 Dopamine Receptor: qHTS | 360,000 tested, 1% active | AID 504660, 2011 | D(1A) dopamine receptor (Homo sapiens), P21728 | HEK293 T-REx D1 cells, calcium flux, agonist mode | activation, % at 2 µM; in the data active = activation above about 30%; note: 0% is about no effect
#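 Inducible HEK293 T-REx D1 cells, force-coupled to calcium signalling, were plated at 4000 cells/well with tetracycline and held overnight at 30 C. After no-wash calcium dye loading, compound-evoked calcium rise over 180 s flagged agonists.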
# TRPV1 ag – HTS Assay for Compounds that Act as Agonists of the Vanilloid Receptor 1. 320,000 tested, 0.19% active. Transient receptor potential cation channel subfamily V member 1 (Homo sapiens), Q8NER1. AID 540275, 2011. activation, % at 8.33 µM. TRPV1-expressing cells, Fluo-8 calcium influx, agonist mode; in the data active = activation above about 80%; note: 0% is about no effect
#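 Fluo-8 calcium influx in TRPV1-expressing cells, kinetic read (ex 480/em 520 nm). Compound added and read 3 min for agonist activity, followed by capsaicin at EC20 final and 2 min further read for enhancement.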
# TRPV1 PAM – HTS Assay for Compounds that Act as Potentiators of the Vanilloid Receptor 1. Transient receptor potential cation channel subfamily V member 1 (Homo sapiens), Q8NER1. TRPV1-expressing cells, Fluo-8 calcium influx, capsaicin EC20 potentiation. 320,000 tested, 0.02% active. potentiation, % at 8.33 µM; in the data active = potentiation above about 80%; note: 0% is about no effect
#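 TRPV1-expressing cells were cultured overnight at 35.5C and loaded with Fluo-8 calcium dye for 40 to 90 min at room temperature. After a 10 s baseline, compound was added and calcium influx was read kinetically for 3 min (ex 480/em 520 nm).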
# * = called active by the depositor; ? = inconclusive; · = no result shown. Most compounds without a hit are left out; they make up all but 4.2% or so of the library.
SMILES,D1 PAM,D1 antagonist,D1 agonist,TRPV1 ag,TRPV1 PAM
CCOC(=O)CN(C(=O)CSc1nnc(C)n1-c1ccccc1)c1cccc([N+](=O)[O-])c1,-3,-5,1,0,0
CC(=O)N1c2ccc(S(=O)(=O)NCCC(=O)NC3CCCCCC3)cc2CC1C (stereo not given),7,6,2,3,-4
Cc1cccc(C(=O)Nc2nnc(S(=O)(=O)N(C)Cc3ccc(Cl)cc3)s2)c1,-3,-13,2,·,·
Nc1nonc1-n1nnc(C(=O)N/N=C/c2ccc(Br)cc2)c1-c1ccc2c(c1)OCO2,6,59,47*,-9,14
COc1ccc(CC(=O)NCC(c2ccc(Cl)cc2)N2CCOCC2)cc1 (stereo not given),-1,-43*,-3,·,·
Cc1c(C(=O)NCCSCc2c(Cl)cccc2Cl)cccc1[N+](=O)[O-],-6,-32*,44*,0,2
COc1cccc2sc(Nc3nnc(-c4ccc(F)cc4)o3)nc12,1,0,1,4,?
Cc1cccc(NC(=O)NCc2cccnc2)c1C,-4,-34*,2,0,-8
Cc1cc(C)c2sc(N(Cc3cccnc3)C(=O)CCS(=O)(=O)c3ccccc3)nc2c1,-2,·,17,·,·
O=C(Nc1ccncc1)Nc1cccc(Cl)c1,-15,-23,13,?,-5
COc1ccc(NS(=O)(=O)c2ccc(N3CCCC3)c(N)c2)cc1,-6,-6,38*,0,14
NC(=O)c1ccc(NC(=O)COC(=O)/C=C/c2ccc3c(c2)OCO3)cc1,1,-41*,8,15,-19
Cc1[nH]c2ccccc2c1C(=O)C(=O)N1CC=C(c2ccccc2)CC1,-2,-37*,24,-6,8
O=C(COc1ccc(Cl)cc1Br)NNC(=O)C(=O)N1CCCCC1,-6,-6,1,-2,13
Cc1ccc(-c2noc(-c3nnn(-c4ccc(Br)cc4F)c3C)n2)cc1,4,-11,1,·,·
COc1ccc(NC(=S)N(Cc2ccc(C)cc2)Cc2ccccn2)cc1,-3,-31*,1,10,2
COc1cc(C(=O)NC(=S)NNC(=O)c2ccc3c(c2)OCO3)cc(OC)c1OC,8,-21,4,2,13
O=C(CCn1c(=O)c2sccc2n(Cc2ccccc2F)c1=O)NCc1ccc2c(c1)OCO2,2,-9,0,·,·
Cc1cc(NC(=O)c2ccco2)cc(-c2nc3cc(Cl)ccc3o2)c1O,-2,-10,0,·,·
O=C(CSc1nc(-c2ccccc2)cn1-c1ccccc1F)Nc1ccc(F)cc1,3,-19,5,·,·
Cc1nn(-c2ccccc2)c2sc(C(=O)Nc3ccc(Cl)cc3Cl)cc12,3,-83*,-1,·,·
CCOC(=O)c1c(NC(=O)COC(=O)c2cnc(C)cn2)sc(C(=O)N(C)C)c1C,-1,3,2,-2,3
OCCN1CCN(CC(O)COc2ccc(Cl)cc2)CC1 (stereo not given),-7,9,3,1,6
COc1cc(Cl)ccc1OCc1cc(C(=O)N2C[C@H]3CC[C@H]2C3)no1,-14,-6,4,9,2
COc1cccc(OCC(=O)NNC(=O)c2ccc3ccccc3c2O)c1,-6,-37*,9,3,17
SMILES,D1 PAM,D1 antagonist,D1 agonist,TRPV1 ag,TRPV1 PAM
CC(=O)c1sc2nsc(SCCN3CCOCC3)c2c1N,1,1,7,14,-23
CC(=O)c1ccc(N2CCN(S(=O)(=O)c3c(C(=O)N4CCCC4)c(C)n(C)c3C)CC2)cc1,-8,-13,2,-3,4
CC(=O)c1ccc(OCc2cc(C(=O)N3CCCCC3c3cccnc3)no2)cc1 (stereo not given),-6,-33*,20,-2,1
N#Cc1ccccc1OCC(=O)NC(=O)NC1CCS(=O)(=O)C1 (stereo not given),0,5,3,1,2
CCOc1ccc(CNCCNC(=O)c2nonc2N)cc1,0,-11,2,-3,19
Cn1c(=O)oc2cc(S(=O)(=O)NC(Cc3ccccc3)C(=O)NCc3ccccc3Cl)ccc21 (stereo not given),-3,5,1,·,·
